We go through 29 sequences from doi:10.1101/2024.03.05.583629.

In the test the target is pT7_6His-AlfaTag-ZIF268 (human, UniProt P18146 335-423). In words: PADIT-seq. The conditions noted are these: dsDNA, one strand shown.
“CTCGAGGATATCAAGATCTGGCCTCGGCGCGTGGTCTGGAACCTCTAGCTAGCCGACTCACTATAGGGATAATCGCCCTGAGCAAAGACC” registered a binding signal of 0.117 ± 0.101 log2FC. On to “CTCGAGGATATCAAGATCTGGCCTCGGCGCGTGGGAAGGAACCTCTAGCTAGCCGACTCACTATAGGGATAATCGCCCTGAGCAAAGACC”, for which the binding signal is 2.03 ± 0.0894 log2FC. Next, “CTCGAGGATATCAAGATCTGGCCTCGGCGCGTCAGCGGGAACCTCTAGCTAGCCGACTCACTATAGGGATAATCGCCCTGAGCAAAGACC”: 0.0878 ± 0.104 log2FC; “CTCGAGGATATCAAGATCTGGCCTCGGCGGGTGGGCGGGAACCTCTAGCTAGCCGACTCACTATAGGGATAATCGCCCTGAGCAAAGACC”: 1.66 ± 0.0839 log2FC.

For the sequence “CTCGAGGATATCAAGATCTGGCCTCGGCGCGCGTGCGGGAACCTCTAGCTAGCCGACTCACTATAGGGATAATCGCCCTGAGCAAAGACC”, the binding signal is 0.0362 ± 0.119 log2FC. “CTCGAGGATATCAAGATCTGGCCTCGGCAGGTGGGCGGGAACCTCTAGCTAGCCGACTCACTATAGGGATAATCGCCCTGAGCAAAGACC” registered a binding signal of 2.15 ± 0.0839 log2FC.

The sequence “CTCGAGGATATCAAGATCTGGCCTCGGCGCGTGGTTGGGAACCTCTAGCTAGCCGACTCACTATAGGGATAATCGCCCTGAGCAAAGACC” had a binding signal of 0.34 ± 0.0919 log2FC.

“CTCGAGGATATCAAGATCTGGCCTCGGCGCGTGGGGCGGAACCTCTAGCTAGCCGACTCACTATAGGGATAATCGCCCTGAGCAAAGACC” showed a binding signal of 0.735 ± 0.107 log2FC. In the case of “CTCGAGGATATCAAGATCTGGCCTCGGCTTCCCACGCGGAACCTCTAGCTAGCCGACTCACTATAGGGATAATCGCCCTGAGCAAAGACC” it was 0.363 ± 0.0983 log2FC. Next, “CTCGAGGATATCAAGATCTGGCCTCGGCGCGTGGGCAGGAACCTCTAGCTAGCCGACTCACTATAGGGATAATCGCCCTGAGCAAAGACC”: 2.8 ± 0.0823 log2FC; “CTCGAGGATATCAAGATCTGGCCTCGGCGCGTGAGCGGGAACCTCTAGCTAGCCGACTCACTATAGGGATAATCGCCCTGAGCAAAGACC”: 0.00935 ± 0.101 log2FC; “CTCGAGGATATCAAGATCTGGCCTCGGCCGCCCAAGTGGAACCTCTAGCTAGCCGACTCACTATAGGGATAATCGCCCTGAGCAAAGACC”: 0.0066 ± 0.0917 log2FC. Consider “CTCGAGGATATCAAGATCTGGCCTCGGCGTGTGGGCGGGAACCTCTAGCTAGCCGACTCACTATAGGGATAATCGCCCTGAGCAAAGACC”, for which the binding signal is 3.29 ± 0.0753 log2FC.

On to “CTCGAGGATATCAAGATCTGGCCTCGGCATACCACGCGGAACCTCTAGCTAGCCGACTCACTATAGGGATAATCGCCCTGAGCAAAGACC”, for which the binding signal came out at 0.123 ± 0.0818 log2FC.

“CTCGAGGATATCAAGATCTGGCCTCGGCGCGAAAGCGGGAACCTCTAGCTAGCCGACTCACTATAGGGATAATCGCCCTGAGCAAAGACC” yielded a binding signal of 0.0239 ± 0.114 log2FC. Consider “CTCGAGGATATCAAGATCTGGCCTCGGCGCGGCGGCGGGAACCTCTAGCTAGCCGACTCACTATAGGGATAATCGCCCTGAGCAAAGACC”, for which the binding signal turned out to be 0.141 ± 0.11 log2FC. Regarding “CTCGAGGATATCAAGATCTGGCCTCGGCGCGTAGGCGGGAACCTCTAGCTAGCCGACTCACTATAGGGATAATCGCCCTGAGCAAAGACC”, the binding signal was 3.65 ± 0.0875 log2FC. In the case of “CTCGAGGATATCAAGATCTGGCCTCGGCGCGTGGGAGGGAACCTCTAGCTAGCCGACTCACTATAGGGATAATCGCCCTGAGCAAAGACC” it was 3.65 ± 0.0848 log2FC; in that of “CTCGAGGATATCAAGATCTGGCCTCGGCGCGTGGTCCGGAACCTCTAGCTAGCCGACTCACTATAGGGATAATCGCCCTGAGCAAAGACC”, 0.192 ± 0.0971 log2FC. “CTCGAGGATATCAAGATCTGGCCTCGGCACATGGGCGGGAACCTCTAGCTAGCCGACTCACTATAGGGATAATCGCCCTGAGCAAAGACC” gave a binding signal of 0.18 ± 0.0881 log2FC. In the case of “CTCGAGGATATCAAGATCTGGCCTCGGCCGCCCAGATGGAACCTCTAGCTAGCCGACTCACTATAGGGATAATCGCCCTGAGCAAAGACC” it was 0.0137 ± 0.113 log2FC. In turn, “CTCGAGGATATCAAGATCTGGCCTCGGCCGCCCACCAGGAACCTCTAGCTAGCCGACTCACTATAGGGATAATCGCCCTGAGCAAAGACC” yielded a binding signal of 0.0728 ± 0.0981 log2FC. In the case of “CTCGAGGATATCAAGATCTGGCCTCGGCGCGTGGGTGGGAACCTCTAGCTAGCCGACTCACTATAGGGATAATCGCCCTGAGCAAAGACC”, the binding signal was 4.08 ± 0.0892 log2FC.

As for “CTCGAGGATATCAAGATCTGGCCTCGGCTTGCCACGCGGAACCTCTAGCTAGCCGACTCACTATAGGGATAATCGCCCTGAGCAAAGACC”, the binding signal was found to be 0.107 ± 0.166 log2FC.

Turning to “CTCGAGGATATCAAGATCTGGCCTCGGCGCGTGGATTGGAACCTCTAGCTAGCCGACTCACTATAGGGATAATCGCCCTGAGCAAAGACC”, the binding signal came out at 0.000823 ± 0.102 log2FC. Sequence “CTCGAGGATATCAAGATCTGGCCTCGGCGCGTGGCCCGGAACCTCTAGCTAGCCGACTCACTATAGGGATAATCGCCCTGAGCAAAGACC” showed a binding signal of 0.0738 ± 0.102 log2FC. In the case of “CTCGAGGATATCAAGATCTGGCCTCGGCCGCCCACGTGGAACCTCTAGCTAGCCGACTCACTATAGGGATAATCGCCCTGAGCAAAGACC” it was 1.68 ± 0.0823 log2FC; in that of “CTCGAGGATATCAAGATCTGGCCTCGGCAACCCACGCGGAACCTCTAGCTAGCCGACTCACTATAGGGATAATCGCCCTGAGCAAAGACC”, 0.721 ± 0.102 log2FC; in that of “CTCGAGGATATCAAGATCTGGCCTCGGCGCGGTGGCGGGAACCTCTAGCTAGCCGACTCACTATAGGGATAATCGCCCTGAGCAAAGACC”, 0.175 ± 0.118 log2FC.
